Bioassay records from PubChem.
HP1b binding inh: blocks HP1-beta chromodomain binding to methylated histone tails; 390,000 compounds, 0.56% hits; AlphaScreen HP1-beta / biotin-H3K9me3 peptide binding; P83916; Potency, µM (series often up to 114 µM), most hits filed as inhibitors; further: nearly all actives have a fitted effect of over 70% in size
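HP1-beta protein (50 nM final) preincubated 30 min at room temperature with biotinylated H3(1-18)K9me3 peptide (50 nM) in PBS pH 7.4, 0.01% Tween-20, then compound added for 30 min. AlphaScreen streptavidin donor/nickel chelate acceptor beads (10 ug/mL final), 30 min dark, luminescence read.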
BAZ2B inh: blocks human BAZ2B; Q9UIF8; AlphaScreen BAZ2B-H3K14Ac peptide displacement; Potency, µM (top dose mostly 114 µM), most hits filed as inhibitors; 360,000 compounds, 4.4% hits; AID 504333; further: nearly all actives have a fitted effect of over 60% in size
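Multi-concentration screen (max 110 uM) measuring displacement of acetylated histone H3 peptide from BAZ2B by AlphaScreen, using 50 nM protein, 50 nM peptide and 10 ug/mL streptavidin donor plus Ni-chelate acceptor beads.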
G9a inh-1: inhibitors of human histone lysine methyltransferase G9a; Q96KQ7; G9a H3K9 monomethylation, AlphaScreen, 2 h; Potency, µM (series often up to 102 µM), actives largely listed as inhibitors; 350,000 compounds, 8.8% hits; further: nearly all actives have a fitted effect of over 75% in size
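Using a bead-based AlphaScreen, monomethylated H3K9 product from 2 h room-temperature reactions (G9a 20 nM, peptide 500 nM, SAM 20 uM) was detected with 0.5 ug/mL rabbit anti-H3K9me1 antibody.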
Six1-Eya2 inh: Six1/Eya2 interaction inhibition; Q15475+O00167; activity change, % (concentration not given with the values); AlphaScreen GST-Six1/His-Eya2 binding, biochemical; active compounds read low; AID 651725; 360,000 compounds, 0.56% hits; in the data active means activity change below about -65%; inconclusive means mostly about -30% to -63%
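AlphaScreen luminescence read after one hour at 37 °C in darkness. Pin-transferred compounds met GST-Six1 and His-Eya2 protein (5X stock 250 nM/500 nM) plus glutathione donor and Ni-chelate acceptor beads (5X, 50 ug/mL).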
JMJD2A Tudor: blocks the human JMJD2A Tudor domain; O75164; AlphaScreen JMJD2A-Tudor / H3K4me3 peptide binding; Potency, µM (top dose mostly 114 µM), usual class: inhibitors; 390,000 compounds, 4.4% hits; AID 504339; further: nearly all actives have a fitted effect of over 50% in size
Target sequence (O75164 whole entry, looked up, the tested form may be a part): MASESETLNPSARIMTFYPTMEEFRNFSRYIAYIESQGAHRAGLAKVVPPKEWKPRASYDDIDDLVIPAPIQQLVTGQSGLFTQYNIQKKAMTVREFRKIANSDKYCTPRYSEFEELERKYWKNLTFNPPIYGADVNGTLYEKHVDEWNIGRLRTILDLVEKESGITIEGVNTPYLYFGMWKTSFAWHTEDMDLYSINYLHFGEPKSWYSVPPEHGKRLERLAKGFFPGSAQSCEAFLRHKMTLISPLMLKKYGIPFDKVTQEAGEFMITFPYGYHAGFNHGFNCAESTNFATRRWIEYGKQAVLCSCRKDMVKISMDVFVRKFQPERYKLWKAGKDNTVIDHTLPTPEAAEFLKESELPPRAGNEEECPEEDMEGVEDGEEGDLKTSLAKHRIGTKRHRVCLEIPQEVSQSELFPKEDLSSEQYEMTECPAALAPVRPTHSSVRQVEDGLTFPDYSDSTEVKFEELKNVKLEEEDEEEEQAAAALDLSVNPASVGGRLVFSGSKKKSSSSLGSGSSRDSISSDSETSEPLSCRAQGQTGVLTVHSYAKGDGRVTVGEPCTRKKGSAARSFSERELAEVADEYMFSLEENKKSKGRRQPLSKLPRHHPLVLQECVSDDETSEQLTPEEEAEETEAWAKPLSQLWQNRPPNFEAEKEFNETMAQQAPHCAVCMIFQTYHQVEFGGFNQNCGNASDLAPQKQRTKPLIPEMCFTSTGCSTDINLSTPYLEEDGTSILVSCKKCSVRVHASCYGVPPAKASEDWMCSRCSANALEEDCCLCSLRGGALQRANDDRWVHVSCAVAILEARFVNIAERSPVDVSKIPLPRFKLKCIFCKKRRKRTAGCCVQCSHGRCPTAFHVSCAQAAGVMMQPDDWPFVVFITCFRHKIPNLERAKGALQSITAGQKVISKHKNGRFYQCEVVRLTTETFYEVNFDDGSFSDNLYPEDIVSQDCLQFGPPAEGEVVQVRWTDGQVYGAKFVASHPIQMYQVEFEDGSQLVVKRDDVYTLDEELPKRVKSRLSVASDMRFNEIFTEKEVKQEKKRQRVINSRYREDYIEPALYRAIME
CtBP-E1A inh: blocks the CtBP interaction with E1A. AlphaScreen GST-E1A/His-CtBP binding, 1536-well; active compounds read low. activity change, % (no concentration beside the values). 340,000 compounds, 0.49% hits. AID 651724; in the data active means activity change below about -65%; inconclusive means mostly about -30% to -63%
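AlphaScreen with 125 nM GST-E1A and 125 nM His-CtBP (5X stocks) in Tris pH 8.0, 300 mM NaCl, BSA, Tween 20, TCEP. Compounds preincubated 2 h at 37 deg C, then glutathione donor/nickel acceptor beads added for 1 h at 37 deg C in dark.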
G9a inh-2: inhibits human G9a histone lysine methyltransferase, hit confirmation. shares compounds with JMJD2A Tudor. G9a H3K9 monomethylation, AlphaScreen, 2 h. Potency, µM, most hits filed as inhibitors. 370 compounds, 89% hits. AID 588344; further: nearly all actives have a fitted effect of over 65% in size
Large screens that a line does not name were inactive (follow-up assays come after a bar, where shown). This is a sample that favours compounds with a hit; in the whole collection about 10% have one here. Unless noted, the call rests on the fitted dose curve; in most records, active means well fitted curve in the direction sought with a large enough effect; inconclusive means small, poorly fitted or top-dose-only effect, or another doubt; inactive means no such curve, though single readings can be large; an effect the other way counts as inactive or inconclusive.

CN(C)c1ccc(NC(=O)c2ccc([N+](=O)[O-])cc2Cl)cc1	G9a inh-1 2µM | G9a inh-2 6.3
Cc1ccc(-c2nc3ncccc3o2)cc1NC(=O)c1ccccc1Br	none (no result: Six1-Eya2 inh, CtBP-E1A inh)
COC(=O)C1=C(C)N(Cc2ccccc2)C(=NCc2cccc(C(F)(F)F)c2)N[C@H]1c1cccc(C(F)(F)F)c1	none (no result: G9a inh-1)
S=C(Nc1ccccn1)NC1CCCC1	G9a inh-1 0.35µM | G9a inh-2 3.2
COc1cccc(OC)c1C(=O)N1CCN(Cc2ccccc2C(F)(F)F)CC1	HP1b binding inh inconclusive, BAZ2B inh 20µM, G9a inh-1 inconclusive, JMJD2A Tudor 7.9µM | G9a inh-2 4.5
COc1cccc(NC(=O)Cc2nnc(SCC(=O)c3ccccc3)n2C)c1	G9a inh-1 0.35µM | G9a inh-2 0.71
COc1cccc(Oc2ccc(C(F)(F)F)cc2NC(=O)CN2C(=O)NC3(CCCC3)C2=O)c1	none (no result: BAZ2B inh, G9a inh-1)
CCN(CC)c1ccc(NC(=O)COC(=O)C2CCN(c3ccc(C(F)(F)F)cn3)CC2)cc1	HP1b binding inh inconclusive, BAZ2B inh inconclusive, G9a inh-1 1.6µM, Six1-Eya2 inh inconclusive, JMJD2A Tudor 16µM | G9a inh-2 2.8
Oc1ccc2ccccc2c1CNc1cnc2ccccc2c1	BAZ2B inh inconclusive, G9a inh-1 1.4µM, JMJD2A Tudor inconclusive | G9a inh-2 0.5
CCc1ccccc1NC(=O)CN(C)Cc1c(O)ccc2ccccc12	HP1b binding inh inconclusive, BAZ2B inh inconclusive, G9a inh-1 1.8µM, JMJD2A Tudor 56µM | G9a inh-2 0.4
COc1ccc(C2c3ccccc3Oc3ncn(CCN4CCOCC4)c(=N)c32)cc1OC (stereo not given)	none (no result: HP1b binding inh, BAZ2B inh, G9a inh-1, Six1-Eya2 inh, CtBP-E1A inh)
O=C(CNC(=O)c1ccccc1)OC(C(=O)c1ccccc1)c1ccccc1 (stereo not given)	none
COc1ccc(NC(=O)CSc2nnnn2-c2ccccc2F)cc1	G9a inh-1 inconclusive
CCCC(=O)C1=C(N2CCCC2)CC(C)(C)C(C(=O)OC)C1=O (stereo not given)	none (no result: G9a inh-1)
CCCCc1ccc(-c2nc(N)n[nH]2)cc1	none
Cc1ccc(N2CC(NC(=O)C(=O)c3c[nH]c4ccccc34)CC2=O)cc1 (stereo not given)	none (no result: Six1-Eya2 inh, CtBP-E1A inh)
O=C(OCc1ccccc1)c1cccnc1	G9a inh-1 1.4µM (no result: HP1b binding inh, BAZ2B inh, Six1-Eya2 inh, JMJD2A Tudor, CtBP-E1A inh) | G9a inh-2 2.6
CCCCC(=O)c1ccc(O)cc1	G9a inh-1 inconclusive
CSc1ccc(/C=N/NC(=O)CNc2cccc3ccccc23)cc1	G9a inh-1 inconclusive
CCCNC(=O)C1(C)CCN(C(=O)c2cccc(Cl)c2)C1 (stereo not given)	none (no result: HP1b binding inh, BAZ2B inh, G9a inh-1, JMJD2A Tudor)
CCn1nnnc1NCc1ccc(N2CCCC2)cc1	HP1b binding inh inconclusive, G9a inh-1 inconclusive, JMJD2A Tudor 20µM | G9a inh-2 10
CC(C)NC(=O)N(C)C[C@@H]1OCc2cn(nn2)CCCC(=O)N([C@H](C)CO)C[C@H]1C	none (no result: HP1b binding inh, BAZ2B inh, G9a inh-1, JMJD2A Tudor)
COC(=O)c1ccccc1NC(=O)Cn1c(SC)c(F)cnc1=O	G9a inh-1 0.56µM | G9a inh-2 8.9
Nn1c(SCC(=O)Nc2cccnc2Cl)nnc1-c1ccccc1	HP1b binding inh inconclusive, G9a inh-1 inconclusive, JMJD2A Tudor 20µM | G9a inh-2 0.8
CC(=O)c1ccc(S(=O)(=O)N2CCCC(N(C)CCc3ccccn3)C2)cc1 (stereo not given)	G9a inh-1 inconclusive (no result: CtBP-E1A inh) | G9a inh-2 inconclusive
COc1ccc(OC)c(CN2CCN(C(=O)c3cccc4ccccc34)CC2)c1	HP1b binding inh 22µM, BAZ2B inh 40µM, G9a inh-1 2.5µM, JMJD2A Tudor 10µM | G9a inh-2 22
CC1C=CCC2C(=O)N(c3ccccc3OC(=O)c3cccs3)C(=O)C12 (stereo not given)	none
Cc1cc(O)c(C(C)C)cc1NC(=O)Nc1ccc([N+](=O)[O-])cc1	JMJD2A Tudor inconclusive (no result: BAZ2B inh, G9a inh-1)
COc1ccc(N2CCC(CNC(=O)Nc3ccccc3)C2)cc1 (stereo not given)	HP1b binding inh 45µM, BAZ2B inh 50µM, G9a inh-1 inconclusive, Six1-Eya2 inh inconclusive, JMJD2A Tudor 18µM, CtBP-E1A inh inconclusive | G9a inh-2 1
